Here are results for 40 compounds from PubChem BioAssay (Tox21).

Records with an inconclusive call do not appear. Unmarked numbers belong to inactive results. The source made the active and inactive calls. Calls come from the whole dose curve; as a rule, active = well fitted activation curve with a large enough effect in the signal ratio in the repeat runs (not every such curve was filed as active); inconclusive = weak or mixed curves, or effect the other way; inactive = flat fitted curve, though single readings scatter; the % refers to the signal ratio.
% is set by controls: 0 for no effect and ±100 for the full control effect.

A short description of the experiment: qHTS assay to identify small molecule agonists of the endoplasmic reticulum stress response signaling pathway (AID 1159516). The following applies: ESRE-bla HeLa, ER stress beta-lactamase reporter, 5 h; series mostly up to 61 µM. The source says:
National Center for Advancing Translational Sciences [NCATS]
NIH Chemical Genomics Center [NCGC]
U.S. Environmental Protection Agency [EPA]
National Institutes of Environmental Health Sciences [NIEHS]
National Toxicology Program [NTP]
U.S. Food and Drug Administration [FDA]
Endoplasmic Reticulum (ER) plays an important role in cellular signaling, protein folding/maturation, stress response, lipid biosynthesis, calcium storage and release etc. Under stress conditions, proteins in ER misfold or unfold, and leading to the expression of ER stress responsive genes. ER stress has been associated with a variety of pathophysiological conditions such as cancer, inflammation, neurodegenerative diseases, diabetes, ischemic heart disease etc. To identify the compounds that induce ER stress response, an ER stress reporter cell line, CellSensor ESRE-bla HeLa (Life Technologies, Carlsbad, CA) containing a beta-lactamase reporter gene under control of the Endoplasmic reticulum Stress Response Element (ESRE) was used to screen Tox21 10K compound library.
Tox21 Assay Protocol Summary:
ESRE-bla HeLa cells were dispensed at 1,500 cells/6 uL of assay medium per well into black wall/clear-bottom 1536-well plates using a Multidrop Combi (ThermoFisher Scientific, Waltham, MA) dispenser. After the assay plates were incubated at 37 C and 5% CO2 for an overnight, 23 nL of compounds dissolved in DMSO, positive controls or DMSO only was transferred to the assay plate by a Pintool station (Kalypsys, San Diego, CA). The assay plates were incubated at 37 C and 5% CO2 for 5 hr. One uL of LiveBLAzer B/G FRET substrate (Life Technologies) was added using a Flying Reagent Dispenser (Aurora Discovery, San Diego, CA) and the plates were incubated at room temperature for 2 hr. Fluorescence intensity (405 nm excitation, 460 nm and 530 nm emissions) was measured using an Envision plate reader (PerkinElmer, Shelton, CT).
Turning to `O=C1CCCC(=O)C1`, the result was inactive.

In the case of `C=COCC1CCC(CO)CC1` (stereo not given), the compound was classed as inactive.

Turning to `CN(C)CCCNCCCN(C)C`, the outcome was inactive.

Turning to `CCN(CC)CCNC(=O)c1cc(S(C)(=O)=O)ccc1OC`, the outcome was inactive.

For `CC(NC(CCc1ccccc1)C(=O)O)C(=O)N1C(=O)N(C)CC1C(=O)O` (stereo not given), the outcome was inactive.

In the case of `Cc1[nH]c(=O)c(C#N)cc1-c1ccc2nccn2c1`, the compound was called inactive.

Regarding `FC(F)OC(Cl)C(F)(F)F` (stereo not given), the compound was called inactive.

With `CCCCC(CC)COC(=O)c1ccccc1O` (stereo not given), the outcome was inactive.

In the case of `CC(=O)OCC(=O)[C@@]1(O)CCC2C3CCC4=CC(=O)CC[C@]4(C)C3[C@@H](O)C[C@@]21C` (stereo not given in full), the outcome was inactive.

As to `CCCCNC(=O)NCCCC`, the call was inactive.

In the case of `CC(C)NCCCC1(C(N)=O)c2ccccc2-c2ccccc21`, the compound was called inactive.

As for `COCCCOCCCOC`, the outcome was inactive.

With `CCCCCCCCCCCCCC=O`, the activation is -3.51% [at 6.95 µM].

With `COc1ccccc1OCC(O)CN1CCN(CC(=O)Nc2c(C)cccc2C)CC1` (stereo not given), the call was inactive.

With `FC1(F)C(F)(F)C(F)(F)C2(F)C(F)(F)C(F)(F)C(F)(F)C(F)(F)C2(F)C1(F)F` (stereo not given), the compound was called inactive.

On to `CCc1ccc(O)c(OC)c1`, for which the call was inactive.

As for `CCOC(=O)[C@H](CCc1ccccc1)N[C@@H](C)C(=O)N1[C@H](C(=O)O)C[C@@H]2CCC[C@@H]21`, the compound was called inactive.

Regarding `NC(=O)Nc1ccccc1`, the result was inactive.

For the compound `NC(CSCC(=O)O)C(=O)O` (stereo not given), the compound was classed as inactive.

Turning to `COC(=O)[C@@H](N)Cc1ccc(O)c(O)c1`, the call was inactive.

`CC1(C)CO[C@@H](CC(=O)O)CN1`: the call was inactive.

In the case of `COCCc1ccc(OCC(O)CNC(C)C)cc1` (stereo not given), the result was inactive.

As to `CC/C=C\CC/C=C/CO`, the call was inactive.

`N[C@@H](C(=O)N[C@@H]1C(=O)N2C(C(=O)O)=C(Cl)CS[C@H]12)c1ccccc1`: the activation was 4.99% [at 6.95 µM].

For the compound `N#Cc1ccc(C2CCCc3cncn32)cc1` (stereo not given), the call was inactive.

Consider `CCCCCSCCCCC`, for which the call was inactive.

As to `NS(=O)(=O)c1cc(C(=O)NN2C[C@H]3[C@H]4CCC(C4)[C@H]3C2)ccc1Cl`, the compound was called inactive.

As to `CCOC(=O)Nc1ccc(NCc2ccc(F)cc2)nc1N`, the outcome was inactive.

`COc1nc(N)nc2c1ncn2[C@@H]1O[C@H](CO)[C@@H](O)[C@@H]1O`: the result was inactive.

In the case of `O=c1cc(CO)occ1O`, the result was inactive.

As for `C[C@](N)(Cc1ccc(O)cc1)C(=O)O`, the activation is 0.0819% [at 6.95 µM].

Consider `CN(C)CCCN1c2ccccc2CCc2ccc(Cl)cc21`, for which the result was inactive.

Consider `CN1CCN(c2cc3c(cc2F)c(=O)c(C(=O)O)cn3-c2ccc(F)cc2)CC1`, for which the result was inactive.

On to `OC[C@]1(O)OC[C@@H](O)[C@H](O)[C@@H]1O`, for which the result was inactive.

For `c1ccc([C@H]2CN3CCSC3=N2)cc1`, the compound was called inactive.

`COc1ccc2c(c1)c(CC(=O)OCC(=O)O)c(C)n2C(=O)c1ccc(Cl)cc1`: the compound was classed as inactive.

For the compound `CC(C[N+](C)(C)C)OC(N)=O` (stereo not given), the compound was called inactive.

On to `COc1ccc(CCN(C)CCCC(C#N)(c2cc(OC)c(OC)c(OC)c2)C(C)C)cc1OC` (stereo not given), for which the outcome was inactive.

Turning to `CCCN1CCCC[C@H]1C(=O)Nc1c(C)cccc1C`, the result was inactive.

Regarding `CC(C)NCC(O)c1ccc(NS(C)(=O)=O)cc1` (stereo not given), the compound was called inactive.
